Compound activity: PubChem BioAssay, National Center for Advancing Translational Sciences (NCATS)
HEK293 tox = kills HEK 293 cells. AID 1345083. 94,000 compounds, 6.6% hits. HEK 293 viability, ATP luminescence (CellTiter-Glo), 48-72 h. Potency, µM (highest dose often 115 µM), without a hit: at the top dose activity change, negative = cytotoxicity, hits mostly inhibitors; note: % is set by controls: 0 for no effect and ±100 for the full control effect; nearly all actives have a fitted effect of over 60% in size
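HEK 293 cells seeded at 250 cells/well were exposed to compound for 48 or 72 hr at 37 degree Celsius. Viability taken as ATP content by CellTiter-Glo luminescence.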
3T3 cytotox = NIH 3T3 cell cytotoxicity; 94,000 compounds, 4.3% hits; NIH 3T3 viability, CellTiter-Glo ATP luminescence, 48-72 h; Potency, µM (series often up to 96.7 µM), without a hit: top-dose activity change, negative = cytotoxicity, hits mostly inhibitors; note: % is set by controls: 0 for no effect and ±100 for the full control effect; nearly all actives have a fitted effect of over 55% in size
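Cells were seeded at 400 per well, treated with pin-transferred compound, and kept 48 or 72 hr at 37 °C before CellTiter-Glo addition and luminescence imaging of cellular ATP.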
FLuc inh-1 = inhibitors of firefly (Photinus pyralis) luciferase. purified P. pyralis luciferase, luminescence, biochemical. Potency, µM (doses to about 115 µM), hits mostly inhibitors. 76,000 compounds, 2.5% hits; note: % is set by controls: 0 for no effect and ±100 for the full control effect; nearly all actives have a fitted effect of over 65% in size
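Cell-free enzyme assay, 10nM P. pyralis luciferase, luciferin and ATP each at 10uM. Inhibition profiled over a 6-point titration, read as luminescence.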
NPR1 antag = antagonists of human natriuretic peptide receptor Npr1 | P16066 | HEK293 hNpr1 GloSensor cGMP, ANP-stimulated luminescence | Potency, µM (doses to about 46.3 µM), without a hit: at the highest dose activity change, negative = inhibition, actives largely listed as inhibitors | 76,000 compounds, 1.6% hits | AID 1347048; calls by dose curve; note: % is set by controls: 0 for no effect and ±100 for the full control effect; nearly all actives have a fitted effect of over 60% in size
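HEK293 cells stably expressing human Npr1 and cGMP GloSensor pGS-40F, loaded 2 h with 2% GloSensor reagent, given compound 30 min at room temperature. Luminescence read before and 20 min after 0.1 nM hNppA.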
GPT2 inh = blocks human glutamate pyruvate transaminase 2. Q8TD30. Potency, µM (doses to about 57.7 µM), inactives show at the top dose activity change, negative = inhibition, actives largely listed as inhibitors. 100,000 compounds, 0.25% hits. Recombinant GPT2, coupled pyruvate oxidase/HRP Amplex Red fluorescence. AID 1671188; note: % is set by controls: 0 for no effect and ±100 for the full control effect; nearly all actives have a fitted effect of over 60% in size
Target sequence (Q8TD30 whole entry, looked up): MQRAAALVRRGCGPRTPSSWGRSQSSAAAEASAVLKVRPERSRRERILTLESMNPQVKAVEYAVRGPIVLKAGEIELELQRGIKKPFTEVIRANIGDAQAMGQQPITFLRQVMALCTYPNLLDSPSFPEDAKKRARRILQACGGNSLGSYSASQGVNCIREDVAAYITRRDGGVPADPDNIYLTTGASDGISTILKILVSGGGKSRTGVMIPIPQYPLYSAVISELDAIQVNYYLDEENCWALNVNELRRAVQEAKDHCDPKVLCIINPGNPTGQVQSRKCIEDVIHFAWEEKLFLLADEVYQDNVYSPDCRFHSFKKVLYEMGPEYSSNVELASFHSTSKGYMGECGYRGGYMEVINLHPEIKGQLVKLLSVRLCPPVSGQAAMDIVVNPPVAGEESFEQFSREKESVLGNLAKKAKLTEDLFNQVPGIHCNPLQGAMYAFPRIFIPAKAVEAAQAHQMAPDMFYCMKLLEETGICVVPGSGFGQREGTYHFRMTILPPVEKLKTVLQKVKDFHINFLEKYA
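Inhibition is scored from Amplex Red fluorescence generated when pyruvate oxidase and HRP act on pyruvate released by GPT2. Reactions contain 10ng/uL enzyme, 250uM a-KG and 2mM L-alanine and run 30 min at room temperature.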
FLuc SDR -ATP = firefly luciferase binding stabilization, ATP absent | shares compounds with FLuc inh-1 | Purified FLuc-C-HiBiT, Nano-Glo HiBiT luminescence, no ATP | Potency, µM (titrated, usually from 32.7 µM), inactives show top-dose activation (signal gain), actives largely listed as activators | 1,300 compounds, 7.8% hits; note: nearly all actives have a fitted effect of over 55% in size
FLuc SDR ATP = stabilizes firefly luciferase with ATP present; 1,300 compounds, 8.7% hits; Potency, µM (top dose mostly 32.7 µM), inactives show top-dose activation (gain of signal), most hits filed as activators; purified FLuc-C-HiBiT + ATP, HiBiT complementation luminescence; shares compounds with FLuc inh-1;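 note: signal reports ligand binding via conformational change of the enzyme rather than luciferase catalysis; % of control where 0% means no effect; nearly all actives have a fitted effect of over 55% in size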
FLuc inh-2 = firefly luciferase enzyme inhibition | purified FLuc-C-HiBiT enzyme, luciferin luminescence | 1,300 compounds, 42% hits | shares compounds with FLuc inh-1 | Potency, µM (top dose mostly 32.7 µM), without a hit: top-dose activity change, negative = inhibition, usual class: inhibitors; note: % is set by controls: 0 for no effect and ±100 for the full control effect; nearly all actives have a fitted effect of over 70% in size
Active calls of the source: *; i = inactive; ? = inconclusive; / = no result shown; [ ] = dose if it differs, or a comment. Compounds with a hit are over-represented: about 10% of the library has one in this group of screens. Unless noted, calls come from the whole dose curve; as a rule, active = well fitted curve in the direction sought with a large enough effect; inconclusive = small, poorly fitted or top-dose-only effect, or another doubt; inactive = no such curve, though single readings can be large; an effect the other way counts as inactive or inconclusive. Potency is the fitted concentration of half-maximal effect.

SMILES	HEK293 tox	3T3 cytotox	FLuc inh-1	NPR1 antag	GPT2 inh	FLuc SDR -ATP	FLuc SDR ATP	FLuc inh-2
O=C1CCSc2ccc(S(=O)(=O)N[C@H]3C[C@@H]4OCC[C@H]34)cc2N1	-17%	-18%	i	-5%	-2%	/	/	/
CN(c1ccccc1)c1cc(=O)c2ccnc(-c3ccccc3O)c2o1	?	?	i	-4%[70.6 µM]	0%[88.5 µM]	/	/	/
NC(=O)C1CCN(c2ncnc3c2cnn3-c2ccccc2)CC1	/	/	/	/	/	15%	12%	-9%
O=C(Nc1ccccc1-c1nc2ccccc2s1)c1cc(Cl)cc(Cl)c1	/	/	/	/	/	10%	9%	2%
Cc1cc(-c2nc3cc(F)ccc3s2)ccc1N	/	/	/	/	/	?	?	1.1µM*
Cc1ccc(-n2ncc3c(N4CCCCC4)ncnc32)cc1Cl	/	/	/	/	/	8.8µM*	1.8µM*	0.79µM*
Cc1ccc(NC(=O)Nc2cccn3nc(C)nc23)cc1	?	?	7.9µM*	-8%	?	?	17%	?
Cc1c(-c2ccccc2F)[nH]c2ccc(CNC(=O)C3C=CCN3)cc12 (stereo not given)	?	?	10µM*	-23%	0%	19%	13%	?
CN(C)c1nccnc1OC1CCN(C(=O)C2CCCCC2)C1 (stereo not given)	?	-8%	?	3%	i	/	/	/
CC1(NC(=O)C2CC2)CN(Cc2nc(-c3ccccc3)cs2)C1	-29%[172 µM]	?	13µM*	?	-20%[88.5 µM]	16%[49.3 µM]	13%[49.3 µM]	?
CCC(=O)Nc1cnc(-c2ccc(C)cc2)nc1	11%	2%	3.2µM*	?	4%	?	?	8.8µM*
CN(C)CC1(O)CCCN(c2ncccc2C(N)=O)CC1 (stereo not given)	-4%	-2%	i	6%	-24%	/	/	/
CCN1CCN(c2csc3ccc(Cl)cc3c2=O)CC1	/	/	/	/	/	21%	15%	?
O=C(Nc1nccs1)c1ccc2c(c1)OCCN(c1ccccc1)C2	-26%[172 µM]	?	?	-18%[70.6 µM]	-18%[88.5 µM]	/	/	/
c1ccc(COc2cccc(-c3nc4ccccc4s3)c2)cc1	/	/	/	/	/	26%	18%	5µM*
CCc1ccc(C(=O)Nc2ccc3c(N4CCOCC4)ncnc3c2)cc1	?	8.9µM*	10µM*	2%	-6%	?	?	7.9µM*
O=C(NC[C@H]1O[C@@H]2C[C@@H](CC(=O)N3CCOCC3)O[C@@H]2[C@@H]1O)Nc1cccnc1	i	-2%[174 µM]	i	5%[70.6 µM]	?	/	/	/
COc1ccc(C(=O)NCCC2CCN(C(=O)Nc3cc(F)cc(F)c3)CC2)cc1	?	-30%	6.3µM*	-26%	4%	?	15%	?
C[C@@H]1C(=O)O[C@H]2[C@H]1CC[C@@]1(C)Cc3sc(NC(=O)c4c(F)cccc4F)nc3[C@@H](C)[C@H]21	?	-29%	2.2µM*	?	-5%	20%	19%	9.9µM*
CCOc1ccccc1C(=O)N1CCC[C@H]1c1nc(-c2ccc(OC)c(OC)c2)no1	?	-21%	i	1%	1%	/	/	/
Cc1nn(-c2ccc(C(C)C)cc2)c(C)c1[C@@H]1C=C[C@@H](NC(=O)COCC(=O)O)C1	-19%[172 µM]	?	35µM*	1%[70.6 µM]	i	17%[49.3 µM]	13%[49.3 µM]	?
COCCN1CCOc2nc(-c3cc(F)cc(OC)c3)ncc2C1=O	-27%[172 µM]	28µM*	1.6µM*	?	-9%[88.5 µM]	?	?	11µM*
CCOC(=O)N1CCc2c(sc(NCc3sccc3C)c2C(=O)Nc2ccc(OC)cc2OC)C1	/	/	/	/	/	8%	?	5µM*
COC[C@H]1CCCN1Cc1nc(C2(O)CCN(Cc3ccc(C(F)(F)F)cc3)CC2)cs1	?	?	i	?	i	/	/	/
COc1c(C(O)CC(C)C)ccc2c1C(=O)OCc1cc(C)cc(O)c1O2 (stereo not given)	/	/	/	/	1%[27.3 µM]	/	/	/
SMILES	HEK293 tox	3T3 cytotox	FLuc inh-1	NPR1 antag	GPT2 inh	FLuc SDR -ATP	FLuc SDR ATP	FLuc inh-2
Cc1ccc(-n2nc(C)c([C@H]3C=C[C@@H](OC(=O)Nc4cccc(C(F)(F)F)c4)C3)c2C)cc1Cl	32µM*	?	11µM*	?	-9%	14%	12%	-9%
c1ccc(COc2ccccc2-c2nc3ccccc3s2)cc1	/	/	/	/	/	16%	13%	?
O=C(C[C@@H]1CCNC[C@@H]1Cc1cc(CN2CCOCC2)on1)NCCN1CCOCC1	-3%	-4%	i	7%	-13%	/	/	/
Cc1ccc2nc(NC(=O)CSc3nc4c(c(=O)n3-c3ccccc3)SCC4)sc2c1	/	/	/	/	2%	/	/	/
CNc1ccc2cc(-c3nc4ccc(C(=O)O)cc4s3)ccc2c1	/	/	/	/	/	1.1µM*	0.014µM*	0.007µM*
Cc1ccc(-n2ncc3c(N4CCCCC4)ncnc32)cc1	/	/	/	/	/	1.8µM*	1.1µM*	0.2µM*
O=C(c1ccc(F)cc1)N1CCCN(c2cc(-c3ccc(F)cc3)[nH]n2)CC1	?	-24%	i	-1%	-1%	/	/	/
Clc1ccc(-c2cnc([C@@H]3COCCN3Cc3csnn3)[nH]2)cc1	-8%[172 µM]	-6%[138 µM]	i	-25%[70.6 µM]	-7%[88.5 µM]	/	/	/
Cn1cc(-c2ccccc2Oc2ccccc2)c2nc(CO)cn2c1=O	-21%[172 µM]	?	i	0%[70.6 µM]	-19%[88.5 µM]	/	/	/
COc1ccc(-c2ncc3c(n2)OCCN(C)C3=O)cc1F	/	/	/	/	/	?	?	18µM*
COc1ccccc1CC(=O)Nc1ccc2ncnc(N3CCCC3)c2c1	?	-19%	i	-3%	i	/	/	/
